# From PubChem BioAssay (NCI)
# The panel holds about 83,000 compounds, 20% with a hit somewhere; the sample as a whole holds those more often.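 Each cell line was grown in a 96-well plate and treated with one concentration of compound for 48 hours. Values below 10 were considered active.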 A number with no mark means an inactive call. Activity calls are given as the source filed them.
# Tested on: UACC-62 melanoma
# Assay: NCI-60 one-dose screen, 48 h (100 = growth as untreated, 0 = no growth, -100 = all killed)
# Conditions: 10 µM unless noted
row,Compound,growth
1,O=C1CN2CCC1C/C2=C\c1ccnc2c(Cl)cccc12 (stereo not given),90.5%
2,O=C1c2ccccc2-c2nnc(-c3ccc(Br)cc3)cc21,16%
3,COc1ccc(-c2nn(-c3ccc(NC(=O)c4ccc(Cl)c(Cl)c4)cc3)cc2-c2ccncc2)cc1Cl,24.5%
4,O=c1oc2ccccc2cc1-c1csc(N=Nc2c(O)[nH]c3ccc(Cl)cc23)n1,98.2%
5,COc1cc2nc(N3CCC[C@H](NC4=CC(=O)c5ccccc5C4=O)C3)nc(N)c2cc1OC,-87.9% (active)
6,O=C1C(N2CCOCC2)=Cc2cccc3cccc1c23,91.2%
7,CCOC(=O)c1c(-c2cc(OC)c(OC)c(OC)c2)csc1N,88.6%
8,N#Cc1c(-c2cccc(F)c2)cc(-c2ccc(Br)s2)[nH]c1=O,57.9%
9,COc1ccc(NC(=O)c2ccc3c(c2)nc(-c2ccc(Cl)cc2)n3-c2cc(C(C)(C)C)[nH]n2)cc1,79.6%
10,O=S(=O)(/N=C1C=C/C(=N\S(=O)(=O)c2ccccc2)c2ccccc2\1)c1ccccc1,104%
11,O=C(COc1cccc(/C=C2\COc3ccccc3C2=O)c1)c1ccccc1,59.4%
12,Cc1ccc(S(=O)(=O)N2CCc3ccc(O)c4c3C2Cc2cc(Cl)ccc2-4)cc1 (stereo not given),57%
13,COc1ccc(OC)c(C2C(C#N)=C(N)Oc3cc(O)ccc32)c1 (stereo not given),91.9%
14,CC(=O)N(CC(O)CO)c1c(I)c(C(=O)NCCO)c(I)c(C(=O)NCC(O)CO)c1I (stereo not given),111%
15,N#CC1=C(N)Oc2cc(N)ccc2C1c1ccc(F)cc1 (stereo not given),74.7%
16,CCN(CC)CCCNc1ccc(C)c2sc3ccccc3c(=O)c12,-49.2% (active)
17,COc1ccc(/C=C2\Oc3cc(C)c(Cl)cc3C2=O)cc1OC,87.3%
18,Cc1nc2ccc(Cl)cc2n1C,106%
19,COc1ccc(/C=N/NC(=O)c2cnn(CC(O)Cc3ccccc3)c2N)cc1OC1CCCC1 (stereo not given),82.8%
20,COc1ccc(-c2csc3c2-n2cccc2C3=O)cc1O,29.4%
21,COc1cc(C(F)(F)F)ccc1-c1cc(-c2ccc(F)cc2)n[nH]1,83.9%
22,C[C@@H](Oc1cc(-c2cnn(C3CC4(CCNCC4)C3)c2)cnc1N)c1c(F)ccc(Cl)c1Cl,-88.1% (active)
23,CC(C)NCC(O)COc1ccc(CCOCC2CC2)cc1 (stereo not given),110%

# Tested on: LOX IMVI melanoma
# Assay: as above
# Conditions: 10 µM unless noted
row,Compound,growth
1,COc1cc2cc(Oc3ccc(NC(=O)Nc4ccc(Cl)c(C(F)(F)F)c4)cc3)c(C)nc2cc1OCCN1CCCCC1,-97.1% (active)
2,CN1CCN(c2ccc3nc(-c4ccc5nc(-c6ccc(C(F)(F)F)cc6)[nH]c5c4)[nH]c3c2)CC1,-85.8% (active)
3,Cc1c(C(=O)Nc2nc(-c3ccccc3)cs2)nnn1-c1ccccc1Br,12% [50 µM]
4,Clc1ccc(Nc2nc(Nc3ccccc3)nc(Nc3ccc(-c4cc(-c5ccc(Cl)cc5)on4)cc3)n2)cc1,32.5%
5,C=C1CC[C@@H]2[C@@](C)(CCC[C@]2(C)C(=O)O)[C@@H]1CC[C@H](CO)CCO,99.1%
6,COc1ncnc2c1ncn2C/C(Br)=C(\Br)CCl,-87.2% (active)
7,CN1CCC(OC2c3ccccc3CCc3ccccc32)CC1,91.1%
8,COc1ccc(OC)c(/C=C2\Oc3cc(O)ccc3C2=O)c1,88.6%
9,COC(=O)[C@@]12CC[C@@H](C)[C@]3(C[C@@H](c4ccoc4)OC3=O)[C@H]1CC[C@@H]1O[C@@]12C,99.3%
10,COc1ccc(-c2nc3sc(C)cn3c2/C=C/C(=O)c2cc(OC)c(OC)c(OC)c2)cc1,48.8%
11,C=CC(=O)N1CC2(CC(n3nc(-c4ccc(Oc5ccccc5)cc4)c4c(N)ncnc43)C2)C1,-17.8% (active)
12,Cc1cc(=O)c2c(C)ccc(C)c2[nH]1,97.7%
13,O=C1CN2CCC1C/C2=C\c1ccnc2c(Cl)cccc12 (stereo not given),96%
14,O=C1c2ccccc2-c2nnc(-c3ccc(Br)cc3)cc21,1.78% (active)
15,O=c1oc2ccccc2cc1-c1csc(N=Nc2c(O)[nH]c3ccc(Cl)cc23)n1,97.7%
16,COc1cc2nc(N3CCC[C@H](NC4=CC(=O)c5ccccc5C4=O)C3)nc(N)c2cc1OC,-82.9% (active)

row,Compound,growth
1,O=C1C(N2CCOCC2)=Cc2cccc3cccc1c23,101%
2,CCOC(=O)c1c(-c2cc(OC)c(OC)c(OC)c2)csc1N,95.4%
3,N#Cc1c(-c2cccc(F)c2)cc(-c2ccc(Br)s2)[nH]c1=O,61.7%
4,Oc1cccc(Nc2nc(-c3ccccn3)cs2)c1,93.9%
5,O=S(=O)(/N=C1C=C/C(=N\S(=O)(=O)c2ccccc2)c2ccccc2\1)c1ccccc1,68.9%
6,O=C(COc1cccc(/C=C2\COc3ccccc3C2=O)c1)c1ccccc1,23.7%
7,Cc1ccc(S(=O)(=O)N2CCc3ccc(O)c4c3C2Cc2cc(Cl)ccc2-4)cc1 (stereo not given),68.9%
8,COc1ccc(OC)c(C2C(C#N)=C(N)Oc3cc(O)ccc32)c1 (stereo not given),100%
9,N#CC1=C(N)Oc2cc(N)ccc2C1c1ccc(F)cc1 (stereo not given),78.1%
10,CCN(CC)CCCNc1ccc(C)c2sc3ccccc3c(=O)c12,-93.4% (active)
11,COc1ccc(/C=C2\Oc3cc(C)c(Cl)cc3C2=O)cc1OC,92.9%
12,Cc1nc2ccc(Cl)cc2n1C,108%
13,COc1ccc(/C=N/NC(=O)c2cnn(CC(O)Cc3ccccc3)c2N)cc1OC1CCCC1 (stereo not given),82.4%
14,COc1ccc(-c2csc3c2-n2cccc2C3=O)cc1O,22.5%
15,COc1cc(C(F)(F)F)ccc1-c1cc(-c2ccc(F)cc2)n[nH]1,96.9%
16,C[C@@H](Oc1cc(-c2cnn(C3CC4(CCNCC4)C3)c2)cnc1N)c1c(F)ccc(Cl)c1Cl,-85.8% (active)
